Test results taken from PubChem BioAssay (NCI).
This is part of a sample that, as a whole, favours compounds with a hit. Of some 83,000 tested, about 20% had one in any assay.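 Cells were grown in 96-well plates and exposed to the test compound at a single concentration for 48 hours; results are reported as percent growth, with values below 10 considered active.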 Values without a mark were called inactive. Activity calls are given as the source filed them.

Experiments:
Test in all cases: NCI-60 one-dose screen, 48 h (100 = growth as untreated, 0 = no growth, -100 = all killed)
Settings in all cases: 10 µM unless noted
SR leukemia = test system: SR leukemia
RPMI-8226 leukemia = test system: RPMI-8226 leukemia
OVCAR-8 ovarian = test system: OVCAR-8 ovarian
OVCAR-5 ovarian = test system: OVCAR-5 ovarian
OVCAR-4 ovarian = test system: OVCAR-4 ovarian
SK-OV-3 ovarian = test system: SK-OV-3 ovarian
IGROV1 ovarian = test system: IGROV1 ovarian
OVCAR-3 ovarian = test system: OVCAR-3 ovarian
HS 578T breast = test system: HS 578T breast
NCI/ADR-RES ovarian = test system: NCI/ADR-RES ovarian

In the case of `C=C(CBr)[C@@H]1CC[C@]2(COC(C)=O)CC[C@]3(C)[C@H](CC[C@@H]4[C@@]5(C)CCCNC(C)(C)[C@@H]5CC[C@]43C)[C@@H]12`, the growth (SR leukemia) is reported as 10%, the growth (RPMI-8226 leukemia) is reported as 7.96% (active) and the growth (OVCAR-8 ovarian) is reported as 40.4%. It also gave a growth (OVCAR-5 ovarian) of 87.3%, a growth (OVCAR-4 ovarian) of 50.8% and a growth (SK-OV-3 ovarian) of 72.5%. For the same molecule, the growth (IGROV1 ovarian) was 60.1%, the growth (OVCAR-3 ovarian) was 33.7% and the growth (HS 578T breast) was 73.7%. It also gave a growth (NCI/ADR-RES ovarian) of 48.9%.
`COc1cc(/C=N/NC(=O)c2cnn3c2NC(c2ccccc2)C3)ccc1Oc1ccccc1` (stereo not given) was tested, and the growth (SR leukemia) was 18%, the growth (RPMI-8226 leukemia) was 56.1% and the growth (OVCAR-8 ovarian) was 30.7%. For the same molecule, the growth (OVCAR-5 ovarian) was 59.6%, the growth (SK-OV-3 ovarian) was 27.6% and the growth (IGROV1 ovarian) was 33.8%. The growth (OVCAR-3 ovarian) was -23.4% (active), the growth (HS 578T breast) was 37.8% and the growth (NCI/ADR-RES ovarian) was 41.3%.
In the case of `Cc1ccc(S(=O)(=O)NNC(=O)/C(=C\c2ccc(Cl)cc2)c2nc3ccccc3s2)cc1`, the growth (SR leukemia) is reported as 72.8%, the growth (RPMI-8226 leukemia) is reported as 87% and the growth (OVCAR-8 ovarian) is reported as 88.1%. It also gave a growth (OVCAR-5 ovarian) of 110%, a growth (OVCAR-4 ovarian) of 94.2% and a growth (SK-OV-3 ovarian) of 105%. For the same molecule, the growth (IGROV1 ovarian) was 91.4%, the growth (OVCAR-3 ovarian) was 96% and the growth (HS 578T breast) was 98.1%. The growth (NCI/ADR-RES ovarian) was 97.8%.
`COc1ccc(-c2nc3sccn3c2/C=C/C(=O)c2ccc3c(c2)OCO3)cc1` was tested, and the growth (SR leukemia) was 41.4%, the growth (RPMI-8226 leukemia) was 10.5% and the growth (OVCAR-8 ovarian) was 80.9%. The growth (OVCAR-5 ovarian) was 108%, the growth (SK-OV-3 ovarian) was 170% and the growth (IGROV1 ovarian) was 85.1%. It also gave a growth (OVCAR-3 ovarian) of 84.8%, a growth (HS 578T breast) of 96.9% and a growth (NCI/ADR-RES ovarian) of 75.7%.
Work on `CC(=O)Oc1ccc(/C=N/NC(N)=S)nc1` yielded a growth (SR leukemia) of 27.9%, a growth (RPMI-8226 leukemia) of 88.7% and a growth (OVCAR-8 ovarian) of 46.3%. It also gave a growth (OVCAR-5 ovarian) of 110%, a growth (SK-OV-3 ovarian) of 88% and a growth (IGROV1 ovarian) of 92.3%. It also gave a growth (OVCAR-3 ovarian) of 68%, a growth (HS 578T breast) of 127% and a growth (NCI/ADR-RES ovarian) of 41.9%.
`CCOC(=O)c1nc2c3ccccc3ccn2c1C(=O)OCC` gave a growth (SR leukemia) of 103%, a growth (RPMI-8226 leukemia) of 96.4% and a growth (OVCAR-8 ovarian) of 111%. For the same molecule, the growth (OVCAR-5 ovarian) was 98%, the growth (OVCAR-4 ovarian) was 107% and the growth (SK-OV-3 ovarian) was 109%. It also gave a growth (IGROV1 ovarian) of 96.5%, a growth (OVCAR-3 ovarian) of 106% and a growth (NCI/ADR-RES ovarian) of 96%.
`Oc1ccc(OCCOc2ccc(O)cc2)cc1` showed a growth (SR leukemia) of 45.7%, a growth (RPMI-8226 leukemia) of 66.9% and a growth (OVCAR-8 ovarian) of 42.4%. For the same molecule, the growth (OVCAR-5 ovarian) was 69.4%, the growth (SK-OV-3 ovarian) was 95.1% and the growth (IGROV1 ovarian) was 71.4%. It also gave a growth (OVCAR-3 ovarian) of 70.2%, a growth (HS 578T breast) of 109% and a growth (NCI/ADR-RES ovarian) of 24.3%.
For `COc1ccc(C(=O)c2nc3ccccc3n2CC(=O)c2ccc(Cl)cc2)cc1`, the growth (SR leukemia) was 16.7%, the growth (RPMI-8226 leukemia) was -17.4% (active) and the growth (OVCAR-8 ovarian) was 37.2%. It also gave a growth (OVCAR-5 ovarian) of 47%, a growth (SK-OV-3 ovarian) of 107% and a growth (IGROV1 ovarian) of 23.7%. The growth (OVCAR-3 ovarian) was -6.3% (active), the growth (HS 578T breast) was 8.51% (active) and the growth (NCI/ADR-RES ovarian) was -45.6% (active).
`COc1cc(-c2csc(NC(=O)c3cc(F)cc(C(F)(F)F)c3)n2)cc(OC)c1OC` was tested, and the growth (SR leukemia) was 16.1%, the growth (RPMI-8226 leukemia) was -4.32% (active) and the growth (OVCAR-8 ovarian) was 37.7%. It also gave a growth (OVCAR-5 ovarian) of 82.7%, a growth (OVCAR-4 ovarian) of 58.7% and a growth (SK-OV-3 ovarian) of 54.3%. For the same molecule, the growth (IGROV1 ovarian) was 43.8%, the growth (OVCAR-3 ovarian) was 12.2% and the growth (HS 578T breast) was 20%. The growth (NCI/ADR-RES ovarian) was 49.8%.
`CN(C)c1ccc(C2C(C#N)=C(/N=C/c3ccccc3)Oc3c2ccc2ccccc32)cc1` (stereo not given) showed a growth (SR leukemia) of 17.7%, a growth (RPMI-8226 leukemia) of 70.6% and a growth (OVCAR-8 ovarian) of 89.6%. The growth (OVCAR-5 ovarian) was 99.5%, the growth (SK-OV-3 ovarian) was 66.8% and the growth (IGROV1 ovarian) was 49.8%. For the same molecule, the growth (OVCAR-3 ovarian) was 43.7% and the growth (HS 578T breast) was 66.7%.
`COc1ccc(OC)c(CCn2cncc2-c2c[nH]c3ccccc23)c1` showed a growth (SR leukemia) of 60.1%, a growth (RPMI-8226 leukemia) of 45.6% and a growth (OVCAR-8 ovarian) of 89.4%. The growth (OVCAR-5 ovarian) was 94.4%, the growth (OVCAR-4 ovarian) was 44.6% and the growth (SK-OV-3 ovarian) was 72.9%. The growth (IGROV1 ovarian) was 44%, the growth (OVCAR-3 ovarian) was 57% and the growth (NCI/ADR-RES ovarian) was 71.1%.
`COc1cccc(-c2nc3occn3c2-c2ccnc(NCCCNS(=O)(=O)c3ccc(C(F)(F)F)cc3)n2)c1` showed a growth (SR leukemia) of 97.2%, a growth (RPMI-8226 leukemia) of 79.3% and a growth (OVCAR-8 ovarian) of 87%. It also gave a growth (OVCAR-5 ovarian) of 128%, a growth (SK-OV-3 ovarian) of 81.9% and a growth (IGROV1 ovarian) of 90.5%. The growth (OVCAR-3 ovarian) was 100%, the growth (HS 578T breast) was 98.2% and the growth (NCI/ADR-RES ovarian) was 89.2%.
For `COc1ccc(NC(=O)c2cc(NCc3cc(O)ccc3O)ccc2O)cc1`, the growth (SR leukemia) was 39.3%, the growth (RPMI-8226 leukemia) was 49.5% and the growth (OVCAR-8 ovarian) was 83.3%. It also gave a growth (OVCAR-5 ovarian) of 116%, a growth (SK-OV-3 ovarian) of 86% and a growth (IGROV1 ovarian) of 88.4%. It also gave a growth (OVCAR-3 ovarian) of 84.3%, a growth (HS 578T breast) of 90.1% and a growth (NCI/ADR-RES ovarian) of 101%.
With `N#C/C(=C\c1ccc([N+](=O)[O-])s1)c1nc2cc(Cl)ccc2s1` the growth (SR leukemia) was -0.613% (active), the growth (RPMI-8226 leukemia) was -13.4% (active) and the growth (OVCAR-8 ovarian) was 3.27% (active). It also gave a growth (OVCAR-5 ovarian) of 63.6%, a growth (OVCAR-4 ovarian) of 13.4% and a growth (SK-OV-3 ovarian) of 65.1%. For the same molecule, the growth (IGROV1 ovarian) was -16.2% (active), the growth (OVCAR-3 ovarian) was 20.9% and the growth (HS 578T breast) was 77.6%. The growth (NCI/ADR-RES ovarian) was -5.71% (active).
`CNC(=O)c1cccc(Cn2nc(C)c(NC(=O)c3ccc(COc4ccc(C(F)(F)F)cc4C)cc3)c2C)n1` gave a growth (SR leukemia) of 22%, a growth (RPMI-8226 leukemia) of 32.7% and a growth (OVCAR-8 ovarian) of 35.8%. The growth (OVCAR-5 ovarian) was 104%, the growth (OVCAR-4 ovarian) was 37.8% and the growth (SK-OV-3 ovarian) was 74%. The growth (IGROV1 ovarian) was 65.1%, the growth (OVCAR-3 ovarian) was 35.1% and the growth (HS 578T breast) was 87.7%. It also gave a growth (NCI/ADR-RES ovarian) of 33.4%.
`COc1cc2c(c(OC)c1OC)CCC(c1cccc(NC(=O)c3cccc(Br)c3)c1)O2` (stereo not given) gave a growth (SR leukemia) of 84.2%, a growth (RPMI-8226 leukemia) of 78.2% and a growth (OVCAR-8 ovarian) of 93.6%. For the same molecule, the growth (OVCAR-5 ovarian) was 98.5%, the growth (OVCAR-4 ovarian) was 83.5% and the growth (SK-OV-3 ovarian) was 84%. It also gave a growth (IGROV1 ovarian) of 85%, a growth (OVCAR-3 ovarian) of 97.3% and a growth (HS 578T breast) of 84.1%. For the same molecule, the growth (NCI/ADR-RES ovarian) was 91.8%.
With `COc1ccc(C(=O)c2cc(C)c(OC)c(C)c2)c(OC)c1N(C(=O)CCl)C(=O)CCl` the growth (SR leukemia) was 21%, the growth (RPMI-8226 leukemia) was 17.7% and the growth (OVCAR-8 ovarian) was 10.3%. The growth (OVCAR-5 ovarian) was 29.2%, the growth (SK-OV-3 ovarian) was 2.36% (active) and the growth (IGROV1 ovarian) was 13.8%. For the same molecule, the growth (OVCAR-3 ovarian) was -6.63% (active), the growth (HS 578T breast) was 23% and the growth (NCI/ADR-RES ovarian) was -37.1% (active).
In the case of `COc1cc2c(=O)n(CCN)c3c4cc5c(cc4ccc3c2cc1OC)OCO5`, the growth (SR leukemia) is reported as -26% (active), the growth (RPMI-8226 leukemia) is reported as -41.7% (active) and the growth (OVCAR-8 ovarian) is reported as -49.9% (active). The growth (OVCAR-5 ovarian) was -76.9% (active), the growth (OVCAR-4 ovarian) was -76% (active) and the growth (SK-OV-3 ovarian) was 16.6%. For the same molecule, the growth (IGROV1 ovarian) was -75.6% (active), the growth (OVCAR-3 ovarian) was -79.3% (active) and the growth (HS 578T breast) was 25.8%. The growth (NCI/ADR-RES ovarian) was -37.3% (active).
`Cc1nnc2c(Cc3ccccc3)nc3ccccc3n12` gave a growth (SR leukemia) of 94.6%, a growth (RPMI-8226 leukemia) of 93.2% and a growth (OVCAR-8 ovarian) of 104%. It also gave a growth (OVCAR-5 ovarian) of 90.7%, a growth (SK-OV-3 ovarian) of 99.1% and a growth (IGROV1 ovarian) of 121%. It also gave a growth (OVCAR-3 ovarian) of 94%, a growth (HS 578T breast) of 104% and a growth (NCI/ADR-RES ovarian) of 87.4%.
With `O=C(Nc1ccc(NC(=O)c2cc(=O)[nH]c3ccccc23)cc1)Nc1cccc(Cl)c1` the growth (SR leukemia) was 36.2%, the growth (RPMI-8226 leukemia) was 96.3% and the growth (OVCAR-8 ovarian) was 85.9%. The growth (OVCAR-5 ovarian) was 87.9%, the growth (SK-OV-3 ovarian) was 74.8% and the growth (IGROV1 ovarian) was 69%. It also gave a growth (OVCAR-3 ovarian) of 89.2%, a growth (HS 578T breast) of 93.5% and a growth (NCI/ADR-RES ovarian) of 94.9%.
`CN(C)CCC(=O)c1ccc([N+](=O)[O-])cc1` gave a growth (SR leukemia) of 97.8%, a growth (RPMI-8226 leukemia) of 89% and a growth (OVCAR-8 ovarian) of 110%. For the same molecule, the growth (OVCAR-5 ovarian) was 102%, the growth (OVCAR-4 ovarian) was 100% and the growth (SK-OV-3 ovarian) was 99.5%. For the same molecule, the growth (IGROV1 ovarian) was 109%, the growth (OVCAR-3 ovarian) was 110% and the growth (HS 578T breast) was 107%. For the same molecule, the growth (NCI/ADR-RES ovarian) was 107%.
In the case of `N#C/C(=C\c1ccc([N+](=O)[O-])s1)c1nc2cc(Br)ccc2s1`, the growth (SR leukemia) is reported as -18.3% (active), the growth (RPMI-8226 leukemia) is reported as -43.5% (active) and the growth (OVCAR-8 ovarian) is reported as -19.7% (active). The growth (OVCAR-5 ovarian) was 20.5%, the growth (OVCAR-4 ovarian) was -11.6% (active) and the growth (SK-OV-3 ovarian) was 10.1%. The growth (IGROV1 ovarian) was -32.7% (active), the growth (OVCAR-3 ovarian) was -28.6% (active) and the growth (NCI/ADR-RES ovarian) was -28.5% (active).
